Compound activity: PubChem, Broad Institute
MITF TRPM1 inh: reduces MITF-dependent TRPM1 promoter luciferase signal; SK-MEL-5 TRPM1 promoter luciferase, 24 h; inhibition, % at 12.5 µM; hit rate 0.83% among 330,000; AID 488899;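 active means mean inhibition across replicates of 60% or more, whatever share of single replicates reaches that level; inconclusive means some that reach 60%, reason not given; inactive means mean inhibition across replicates below 60%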
MITF TRPM1 HTS: increases MITF-driven TRPM1 promoter luciferase signal | AID 588334 | hit rate 0.75% among 300,000 | SK-MEL-5 TRPM1-promoter luciferase, 24 h; % of positive control, neutral wells = 0 | activation, % at 12.5 µM;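 active means mean activation of at least 80% with every replicate also reaching 80%; inconclusive means mean reaches 80% but some replicate falls short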;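 further: 0% = neutral control wells and 100% = parthenolide positive control wells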
Statin myotox sup: suppressors of simvastatin-induced myotoxicity in C2C12 myotubes; ATP luminescence, 48 h; scaled: DMSO 0, geranylgeraniol control 100; rescue of ATP level, % at 7.49 µM; hit rate 0.78% among 330,000; AID 602340;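 active means mean ATP rescue above about 67%, or every replicate alone reaching that limit, limit read from the data, passing the limit was not always enough; inconclusive means no clear call, values can overlap the other calls; inactive means mean under the limit and some replicate under it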;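 further: myotubes were challenged with 10 µM simvastatin during compound exposure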
Wnt bcat act: activates Wnt/beta-catenin signaling in a reporter cell assay; activation, % at 9.35 µM; hit rate 1.2% among 300,000; activator, plate reader; in the data active means activation above about 30%, passing the limit was not always enough; inconclusive means no clear call, values can overlap the other calls;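 further: 0% = neutral control wells and 100% = positive control wells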
esBAF inh: blocks esBAF chromatin remodeling in mouse ES cells; reporter increase, % at 12.5 µM; Bmi1-luciferase knock-in reporter, 24 h; 100% = twice the neutral-well signal; AID 602393; hit rate 2% among 350,000; in the data active means activation above about 40%; inconclusive means no clear call, values can overlap the other calls;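 further: 0% = median of the plate's neutral control wells and 100% = double that signal; a rise in the Bmi1 reporter signal indicates esBAF inhibition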
EBV LMP1 NFkB: Epstein-Barr LMP1 NF-kappaB reporter inhibition | LMP1-induced NF-kappaB luciferase reporter cells, luminescence | inhibition, % at 12.5 µM | hit rate 0.69% among 350,000; in the data active means inhibition above about 41%; inconclusive means no clear call, values can overlap the other calls;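 further: 0% = neutral control wells and 100% = reference inhibitor control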
* = called active by the depositor; ? = inconclusive; . = not tested or not shown. Most compounds without a hit are left out; they make up all but 4% or so of the library.

SMILES | MITF TRPM1 inh | MITF TRPM1 HTS | Statin myotox sup | Wnt bcat act | esBAF inh | EBV LMP1 NFkB
O=C(N[C@@H]1CC[C@H](CCNS(=O)(=O)c2ccccc2Cl)O[C@@H]1CO)c1ccccc1 | . | . | -5 | . | -4 | .
c1ccc(C[n+]2cccc3c4ccccc4ccc32)cc1 | 62* | -62 | -81 | . | -37 | 38
CC(C)NC(=O)N(C)C[C@@H]1Oc2c(NC(=O)c3ccncc3)cccc2C(=O)N([C@@H](C)CO)C[C@H]1C | . | . | -7 | . | -9 | .
O=C(Cc1cccs1)Nc1nc2ccccc2s1 | -64 | 63 | 3 | . | 49* | -16
CCN(c1ccccc1)S(=O)(=O)c1cc(NC(=O)Nc2ccccc2C#N)ccc1Cl | -8 | 2 | . | -3 | . | 3
COc1cc(C2OCC3C(c4cc(OC)c(OC)c(OC)c4)OCC23)cc(OC)c1OC (configuration not stated) | 7 | -8 | 9 | -1 | 10 | 10
CCc1ccc(C(=O)COC(=O)c2ccccc2OC)cc1 | -82 | 87* | . | 50* | . | 0
Cc1ccc(NC(=O)CSc2nnc3ccccn23)c(Cl)c1 | . | . | 2 | 1 | 66* | -17
COc1ccc(-c2nc3ccccc3n2Cc2ccccc2)cc1 | -8 | 11 | 13 | 1 | 6 | 1
CCOc1cc(-c2c(C#N)c(N)nc3c2CCCC3)ccc1O | 1 | -2 | -23 | . | -1 | -7
COc1ccc(/C=C2/CCC(CN3CCOCC3)C2=O)cc1 (configuration not stated) | 99* | -99 | . | -5 | . | 86*
O=C(N/N=C/c1ccc[nH]1)c1cc2ccccc2cc1O | -34 | 32 | -7 | 8 | 53* | -4
Cc1csc(NC(=O)Nc2cccc(Cl)c2)n1 | -67 | 65 | -2 | 49* | 88* | -22
COc1cc(C(C)=O)ccc1OCC(O)Cn1nc(C)c(Br)c1C (configuration not stated) | -6 | 8 | 2 | -1 | 4 | 62*
O=S(=O)(NC1=NCCCCC1)c1ccc2sc(NS(=O)(=O)c3ccc4ccccc4c3)nc2c1 | -11 | 10 | 43 | 9 | 3 | -9
O=C(O)C1CCN(S(=O)(=O)Cc2ccccc2)CC1 | -17 | -6 | 12 | 0 | -8 | .
Cc1ccc(Nc2nnc(SCC(=O)NC3CCCc4ccccc43)s2)cc1 (configuration not stated) | 13 | -6 | . | 1 | . | 7
c1ccc(-c2nc(-c3ccc(-c4ccon4)s3)no2)cc1 | -71 | 74 | 1 | 36* | 53* | -22
Cc1ccc(-c2csc(NC(=O)c3ccc([N+](=O)[O-])o3)n2)cc1 | 46 | -44 | 91* | 1 | 9 | -1
CC(=O)Nc1cccc2c1Cc1ccccc1-2 | -71 | . | 7 | . | 51* | -34
COc1ccccc1-c1cc(C(F)(F)F)nc(S(C)(=O)=O)n1 | 92* | -90 | 17 | . | 20 | -5
NC(=S)Nc1nc2ccccc2s1 | -4 | -1 | . | -5 | . | -6
C=CCNc1nc(-c2ccc(OC)cc2OC)cs1 | -66 | 78 | 8 | . | 55* | -34
COc1ccc(-n2ncc3c(N4CCC(C)CC4)ncnc32)cc1 | . | . | 8 | 10 | -32 | 35
Cc1ccccc1NC(=O)c1ccc(OCC(=O)Nc2ccccc2F)cc1 | 1 | 0 | . | 0 | . | 1
SMILES | MITF TRPM1 inh | MITF TRPM1 HTS | Statin myotox sup | Wnt bcat act | esBAF inh | EBV LMP1 NFkB
O=C(Nc1ccc2c(c1)OCO2)C1CC(c2ccccc2O)=NO1 (configuration not stated) | -6 | . | 4 | 1 | 25 | 6
Oc1ccc(Nc2nc(-c3ccc4ccccc4c3)cs2)cc1 | 8 | -6 | . | . | . | -255
CCNC(=O)c1sc2cc(C)ccc2c1Cl | -67 | 73 | . | 10 | 24* | 7
COc1ccc(-c2nc(SC)n(S(=O)(=O)c3ccccc3)n2)cc1 | -50 | 56 | 1 | . | 53* | -8
O=C(CSc1nnc(-c2ccccc2Br)o1)Nc1nncs1 | -2 | 3 | -6 | 1 | 9 | 6
Cc1ccc(CNc2ccc([N+](=O)[O-])cc2C(N)=O)cc1 | -103 | 106* | -4 | 20 | 54* | -9
C[C@@H]1CN([C@H](C)CO)C(=O)c2cc(-c3ccc(F)cc3)cnc2O[C@@H]1CN(C)C(=O)Cc1ccccn1 | . | . | -6 | . | -2 | .
Cc1ccc(NCc2cccnc2)cc1 | -4 | 4 | 2 | 0 | 3 | -3
